# Results from PubChem BioAssay (NCATS).
# Several values for one entry are separate records, joined by “and”; a condition that tells them apart may be missing. Identical values can stand only once. Results filed as inconclusive are left out. Activity calls are given as the source filed them. Unless noted, no rule for the calls is given here.
# Columns and labels:
# [1] = Cell Proliferation Assay Versus the ED40515 IL2 Dependent ATL cell lines (AID 1053195; calls by dose curve); conditions: ED40515 IL2-dependent ATL cells
# Outline: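 IL2-dependent ED40515 ATL cells grown with IL2, 1000 cells/well in phenol red-free RPMI + 5% FBS, exposed 48 hours at 37C. Viability by CellTiter-Glo luminescence after 15 min at RT; 9.2 uM bortezomib as control.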
# [2] = qHTS profiling for inhibitors of Plasmodium falciparum (HB3) proliferation (AID 743324; active = well fitted curve in the direction sought with a large enough effect; an effect the other way counts as inactive or inconclusive;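 also: 100% = DMSO vehicle wells and 0% = artemisinin-treated control wells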); conditions: Plasmodium falciparum HB3 blood-stage proliferation; at 28.7 µM (top of the series) unless noted
# Outline: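 P. falciparum HB3 grown in erythrocytes (0.3% parasitemia, 2.5% hematocrit final) with compound for 72 h at 37 C, 5% CO2. Parasite DNA detected by SYBR Green after saponin/triton lysis overnight; normalized to 0.29 uM artemisinin and DMSO.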
# [3] = qHTS profiling of the MIPE4 collection as inhibitors of Plasmodium falciparum (3D7) proliferation (AID 743344);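 also: scaled between DMSO vehicle wells and 0.29 µM artemisinin as full inhibition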; conditions: P. falciparum 3D7 in erythrocytes, SYBR Green DNA fluorescence, 72 h; at 28.5 µM (top of the series) unless noted
# Outline: (§1)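 Erythrocytes infected with P. falciparum (0.3% parasitemia, 2.5% hematocrit) incubated with compounds 72 h at 37 C, 5% CO2. Lysis with saponin/Triton buffer containing SYBR Green I, overnight at room temperature in the dark; DNA fluorescence (485/535 nm) normalised to 0.29 uM artemisinin and DMSO.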
# [4] = qHTS profiling of the MIPE4 collection as inhibitors of Plasmodium falciparum (DD2) proliferation (AID 743345); conditions: P. falciparum Dd2 in erythrocytes, SYBR Green DNA, 72 h; at 28.5 µM (top of the series) unless noted
# Outline: as §1
# [5] = qHTS profiling of the MIPE4 collection as inhibitors of Plasmodium falciparum (DD2) proliferation (Rep 2) (AID 743346); conditions: P. falciparum Dd2 in erythrocytes, SYBR Green DNA, 72 h; at 28.5 µM (top of the series) unless noted
# Outline: as §1
# [6] = qHTS profiling of the MIPE4 collection as inhibitors of Plasmodium falciparum (HB3) proliferation (AID 743347);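 also: plate controls were DMSO vehicle wells for no effect and artemisinin wells for full effect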; conditions: P. falciparum HB3 in erythrocytes, SYBR Green DNA, 72 h; at 28.5 µM (top of the series) unless noted
# Outline: as §1
# [7] = High-throughput drug toxicity screening in the BPDCN cell line Gen2.2 (AID 1224824); conditions: Gen2.2 BPDCN cells; at 45.8 µM (top of the series) unless noted;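 also: cells exposed to compounds for 48 h before reading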
# Outline: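 Gen2.2 cells (500/well) in phenol red-free RPMI with 10% FBS were exposed to compounds for 48 h at 37 °C, 5% CO2. Viability was read by CellTiter-Glo luminescence and normalized to DMSO (100%) and 9.2 uM bortezomib (0%).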
# [8] = High-throughput drug toxicity screening in the BPDCN cell line Cal-1 (AID 1224825); conditions: Cal-1 BPDCN cell viability, qHTS; at 45.8 µM (top of the series) unless noted
# Outline: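 Cal-1 cells, 500 per well in phenol-red-free RPMI with 10% FBS, exposed to compounds for 48 hours at 37C, 5% CO2. Viability read by CellTiter-Glo luminescence; percent activity normalized to DMSO (100%) and 9.2 uM bortezomib final (0%).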
# [9] = qHTS assay for measurement of the activity of small molecule inhibitors on Zika virus induced Caspase-3 activity in human iPSC derived neural progenitor cells (hNPCs) (AID 1224857; active = well fitted curve in the direction sought with a large enough effect; an effect the other way counts as inactive or inconclusive; also: nearly all actives have a fitted effect of over 65% in size; also: potency is read from the fitted curve at half-maximal effect); conditions: hNPCs ZIKV-induced caspase-3/7, Caspase-Glo luminescence, 6 h; series mostly up to 45.7 µM
# Outline: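 After overnight (16–20 h) culture at 350 cells/well, hNPCs get compound, then ZIKV 2 FFU/cell one hour later. Six hours on, Caspase-Glo 3/7 is added and luminescence measured.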
# [10] = Cell Proliferation Assay Versus the ED40515 IL2 Independent ATL cell lines (AID 1053194; calls by dose curve); conditions: ED40515 IL2-independent ATL cells
# Outline: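 Log-phase ED40515 cells grown without IL-2, 1000 cells/well in phenol red-free RPMI with 5% FBS, exposed to drugs 48 h at 37C. Viability read as CellTiter-Glo luminescence after 15 min at RT; DMSO and 9.2 uM bortezomib as controls.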
Compound,Potency [1],"remaining proliferation (% of control), lower = more inhibition [2]","parasite growth, % of DMSO control [3] [%]","parasite growth remaining, % of DMSO control (lower = more inhibition) [4] [%]","parasite growth, % of control (lower = inhibition) [5] [%]","growth, % of control [6] [%]","cell viability, % of control (lower = more cytotoxic) [7] [%]",viability (% of control) [8] [%],Potency [9],Potency [10]
C[C@]12CCC(=O)C=C1CC[C@@H]1[C@@H]2[C@@H](O)C[C@@]2(C)[C@H]1CC[C@]2(O)C(=O)CO,14.8 µM (active),,,,,,,,,
Cc1c(CCOc2ccc(C(=O)O)cc2)c2cc(Cl)ccc2n1C(c1ccccc1)c1ccccc1,23.5 µM (active),23.4%,30.6,70.3,41.9,63.5,222,96.5,,
O=c1ncn2nc(Sc3ccc(F)cc3F)ccc2c1-c1c(Cl)cccc1Cl,16.6 µM (active),23.8%,17.6,76.3,,13.6,98.9,45.3,inactive,
CC1(C)CNc2cc(NC(=O)c3cccnc3NCc3ccncc3)ccc21,23.5 µM (active),5.63%,53.8,86.3,42.2,30.1,230,69.9,inactive,
C#Cc1cccc(Nc2ncnc3cc(OCCOC)c(OCCOC)cc23)c1,9.35 µM (active),6.23%,24.3,50.4,,4.75,24.7,10.9,,
Fc1ccc(Cl)cc1-c1nc(Nc2ccncc2)c2nccnc2n1,13.2 µM (active),13.2%,22.1,37,,8.98,443,85.1,inactive,
Cc1cc(C=c2sc3nc4ccccc4n3c2=O)c(C)n1-c1ccccc1,6.62 µM (active),116%,84.9,93.2,,424,,103,,
Cc1c(CN2CCN(C(=O)C(C)C)CC2)sc2c(N3CCOCC3)nc(-c3cnc(N)nc3)nc12,1.66 µM (active),8.2%,12.5,25.7,,4.71,2.32,3.99,inactive,
CCOc1cc(N2CCC(O)CC2)ccc1Nc1ncc2c(n1)N(C)c1ccccc1C(=O)N2C,11.8 µM (active),-0.346%,4.46,7.18,5.98,,6.39,2.19,,
Clc1ccc(Nc2nnc(Cc3ccncc3)c3ccccc23)cc1,,0.459%,34.2,84.7,63.4,53.1,117,68.2,inactive,33.2 µM (active)
CCN(CCCO)CCCOc1ccc2c(Nc3cc(CC(=O)Nc4cccc(F)c4)[nH]n3)ncnc2c1,,0.759%,,,,,,,,26.4 µM (active)
OCCn1cc(-c2cnc3nnn(Cc4ccc5ncccc5c4)c3n2)cn1,18.7 µM (active),64.7%,56.6,94.4,56.8,47.5,,89.8,inactive,
C[C@@H]1C[C@H]2[C@@H]3CCC4=CC(=O)C=C[C@]4(C)C3(F)[C@@H](O)C[C@]2(C)[C@@]1(O)C(=O)CO (stereo partly drawn),2.64 µM (active),85.9%,71.2,96,146,95.5,,,,
CC(=O)NC(C)c1ccc(Oc2ccc(OC(C)C)cc2)cc1 (stereo not drawn),13.2 µM (active),95.2%,23.1,10.5,8.63,20.1,281,98.5,inactive,
CC(C)OC(=O)C1=CN(C(=O)c2ccc(F)c(F)c2)CC(C)(C)c2c1[nH]c1ccccc21,4.18 µM (active),29.3%,51.5,44.6,66.4,46.5,115,108,inactive,
COc1ccc(CC2=NN3C([C@@H](CCc4ccccc4)[C@@H](C)O)=NC(C)C3C(=O)N2)cc1OC (stereo partly drawn),10.5 µM (active),17.1%,87.2,99.9,46.9,82,276,115,9.35 µM (active),
COc1cccc2cc(-c3nc(C4CCC(C(=O)O)CC4)n4ncnc(N)c34)[nH]c12 (stereo not drawn),4.18 µM (active),,13.9,16.6,28.6,9.36,5.49,21,inactive,
CCN(c1ccccc1)c1cc(NC)[n+](C)c(C)n1,18.7 µM (active),38.1%,47.7,94.6,,85.9,138,119,inactive,
OC(CN1CCC(Cc2ccc(F)cc2)CC1)c1ccc(Cl)cc1 (stereo not drawn),,,9.22,8.62,,46.6,,99.3,inactive,26.4 µM (active)
c1ccc(-c2nn3c(c2-c2ccnc4cc(OCCN5CCOCC5)ccc24)CCC3)nc1,,50.9%,25.6,50.6,,17.9,,73.1,inactive,26.4 µM (active)
O=C(Nc1cccnc1)N1CCC(Cc2cccc(Oc3ccc(C(F)(F)F)cn3)c2)CC1,5.9 µM (active),4.06%,14.7,52.2,21,5.3,147,52.7,inactive,
COc1ccc2nc(S(=O)Cc3ncc(C)c(OC)c3C)[nH]c2c1 (stereo not drawn),23.5 µM (active),79.1% and 76.7%,61.2,95,72.1,84.6,138,96.8,,
CO[C@@H]1[C@H](N(C)C(=O)c2ccccc2)C[C@H]2O[C@]1(C)n1c3ccccc3c3c4c(c5c6ccccc6n2c5c31)C(=O)NC4,,,,,,,21.1,14.1,,
COc1cc2c(cc1OC)CN(CCc1ccc(NC(=O)c3cccc4c(=O)c5cccc(OC)c5[nH]c34)cc1)CC2,16.6 µM (active),-0.901%,5.92,7.47,,4.23,238,104,inactive,
O=C(C1CC1)N1CC[C@@H](Cn2c(-c3ccc(-c4ccc5occc5c4)cc3)nc3cnccc32)C1,16.6 µM (active),55.2%,35,78.6,,21.9,133,95.4,inactive,
